In PubChem BioAssay (NCATS):
Results filed as inconclusive are left out. Active and inactive are the calls of the source. The call rests on the fitted dose curve; in most records, active means well fitted curve in the direction sought with a large enough effect; inconclusive means small, poorly fitted or top-dose-only effect, or another doubt; inactive means no such curve, though single readings can be large; an effect the other way counts as inactive or inconclusive.

Key:
[1] = qHTS of pediatric cancer cell lines to identify multiple opportunities for drug repurposing: Confirmatory screen for BT-37 cells (AID 1347117); further: potency means the concentration at half of the fitted maximal effect;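 further: viability measured after 48 h of compound exposure; nearly all actives have a fitted effect of over 55% in size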
In short: (§1)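 Viability after 48 h compound treatment at 37C, 500-1,000 cells/well, read as ATP luminescence with CellTiter-Glo. Primary screens used 11-point (MIPE, 0.78 nM-46 µM) or 8-point (NPC, 0.59 nM-46 µM) final concentrations; follow-up screens used 11-point dilutions.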

[2] = qHTS of pediatric cancer cell lines to identify multiple opportunities for drug repurposing: Confirmatory screen for TC32 cells (AID 1347118);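 further: cells exposed to compound for 48 h before the read; nearly all actives have a fitted effect of over 65% in size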; further: potency means the concentration at half of the fitted maximal effect
In short: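 Luminescent ATP read-out (CellTiter-Glo) of metabolically active TC32 cells after 48 h exposure. Concentration-response curves came from 11-point (MIPE, 0.78 nM–46 µM) or 8-point (NPC, 0.59 nM–46 µM) primary titrations; follow-up used 11 points.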

[3] = qHTS of pediatric cancer cell lines to identify multiple opportunities for drug repurposing: Confirmatory screen for MG 63 (6-TG R) cells (AID 1347119); further: nearly all actives have a fitted effect of over 55% in size; further: potency means the concentration at half of the fitted maximal effect
In short: as §1

[4] = qHTS of pediatric cancer cell lines to identify multiple opportunities for drug repurposing: Confirmatory screen for control Hh wild type fibroblast cells (AID 1347121); further: nearly all actives have a fitted effect of over 70% in size; further: potency means the concentration at half of the fitted maximal effect
In short: as §1

[5] = qHTS of pediatric cancer cell lines to identify multiple opportunities for drug repurposing: Confirmatory screen for Saos-2 cells (AID 1347127); further: nearly all actives have a fitted effect of over 60% in size; further: potency means the concentration at half of the fitted maximal effect
In short: as §1

[6] = qHTS of pediatric cancer cell lines to identify multiple opportunities for drug repurposing: Confirmatory screen for OHS-50 cells (AID 1347128);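 further: compound exposure lasted 48 h at 37 degrees C; nearly all actives have a fitted effect of over 55% in size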; further: potency means the concentration at half of the fitted maximal effect
In short: as §1

[7] = qHTS of pediatric cancer cell lines to identify multiple opportunities for drug repurposing: Confirmatory screen for SK-N-SH cells (AID 1347129);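 further: cells exposed to compound for 48 h before viability read; nearly all actives have a fitted effect of over 60% in size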; further: potency means the concentration at half of the fitted maximal effect
In short: as §1

[8] = system: Zika virus NS2B-NS3 protease; test: Primary screen GU AMC qHTS for Zika virus inhibitors (AID 1347154); further: nearly all actives have a fitted effect of over 70% in size; further: potency means the concentration at half of the fitted maximal effect
In short: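 Unlinked Zika NS2B hydrophilic domain–NS3 protease complex at 25 nM in 10 mM Tris-HCl pH 8.0, 0.01% Tween 20, with an AMC peptide substrate. Fluorescence change (340/450 nm) over 15 min at room temperature, normalized to controls, fitted to 4-parameter Hill.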

[9] = qHTS of pediatric cancer cell lines to identify multiple opportunities for drug repurposing: Confirmatory screen for U-2 OS cells (AID 1347122); further: nearly all actives have a fitted effect of over 65% in size; further: potency means the concentration at half of the fitted maximal effect
In short: as §1

[10] = qHTS of pediatric cancer cell lines to identify multiple opportunities for drug repurposing: Confirmatory screen for RD cells (AID 1347124);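 further: cells exposed to compound for 48 h before viability readout; nearly all actives have a fitted effect of over 65% in size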; further: potency means the concentration at half of the fitted maximal effect
In short: as §1

[11] = system: Zika virus NS2B-NS3 protease (unlinked complex); test: Primary screen GU Rhodamine qHTS for Zika virus inhibitors: Unlinked NS2B-NS3 protease assay (AID 1347159); further: nearly all actives have a fitted effect of over 60% in size
In short: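 Percent inhibition derives from the 15-min fluorescence change (ex 480, em 540 nm), normalized to no-enzyme and no-inhibitor wells. Reactions contained 25 nM NS2B-NS3 complex and 1.5 microM substrate in 10 mM Tris-HCl pH 8.0.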

[12] = system: Zika virus NS2B-NS3 protease (linked construct); test: Primary screen NINDS Rhodamine qHTS for Zika virus inhibitors (AID 1347160); further: nearly all actives have a fitted effect of over 55% in size
In short: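 In 10 mM Tris-HCl pH 8.0 containing 0.01% Tween 20, linked NS2B-NS3 protease (25 nM final) is exposed to test compounds for 15 min. Cleavage of 1.5 microM Rhodamine110 substrate is tracked by fluorescence over 15 min.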

[13] = qHTS of pediatric cancer cell lines to identify multiple opportunities for drug repurposing: Confirmatory screen for Rh41 cells (AID 1347123);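 further: 48 h compound exposure; nearly all actives have a fitted effect of over 60% in size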; further: potency means the concentration at half of the fitted maximal effect
In short: as §1

Furin (Homo sapiens) = Furin (Homo sapiens) (UniProt P09958); test: Furin counterscreen qHTS for Zika virus inhibitors (AID 1347149); further: potency means the concentration at half of the fitted maximal effect; nearly all actives have a fitted effect of over 70% in size
In short: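 Fluorogenic cleavage of BOC-RVRR-AMC (2 microM final, Km ~15 µM) was monitored (ex 340, em 450 nm) at 37C after 15 min RT preincubation of 5 nM furin with compounds in HEPES pH 7.0 buffer with CaCl2 and Triton X-100. Percent inhibition was fitted to a 4-parameter Hill curve.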

[14] = Confirmatory screen GU Rhodamine qHTS for Zika virus inhibitors qHTS (AID 1347157); further: potency means the concentration at half of the fitted maximal effect; nearly all actives have a fitted effect of over 70% in size
In short: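 Buffer 10 mM Tris-HCl pH 8.0, 0.01% Tween 20. Unlinked protease 25 nM; compound preincubation 15 min, RT, protected from light. Substrate Rhod110, 1.5 microM; ~15% conversion in 15 min.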

[15] = ZIKV-mCherry secondary qHTS for Zika virus inhibitors (AID 1347158); further: top concentration of the series differs between compounds
In short: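 Vero cells, 5,000/well, plated overnight at 37 °C, then compound added and infected with recombinant ZIKV-mCherry at MOI 1 for 48-72 h. PFA-fixed, Hoechst nuclear stain, high-content imaging; cells with mCherry intensity above 450 RFU scored infected, reported as percent infection.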

Measured: Potency

Furin (Homo sapiens), sequence (P09958 whole entry, looked up): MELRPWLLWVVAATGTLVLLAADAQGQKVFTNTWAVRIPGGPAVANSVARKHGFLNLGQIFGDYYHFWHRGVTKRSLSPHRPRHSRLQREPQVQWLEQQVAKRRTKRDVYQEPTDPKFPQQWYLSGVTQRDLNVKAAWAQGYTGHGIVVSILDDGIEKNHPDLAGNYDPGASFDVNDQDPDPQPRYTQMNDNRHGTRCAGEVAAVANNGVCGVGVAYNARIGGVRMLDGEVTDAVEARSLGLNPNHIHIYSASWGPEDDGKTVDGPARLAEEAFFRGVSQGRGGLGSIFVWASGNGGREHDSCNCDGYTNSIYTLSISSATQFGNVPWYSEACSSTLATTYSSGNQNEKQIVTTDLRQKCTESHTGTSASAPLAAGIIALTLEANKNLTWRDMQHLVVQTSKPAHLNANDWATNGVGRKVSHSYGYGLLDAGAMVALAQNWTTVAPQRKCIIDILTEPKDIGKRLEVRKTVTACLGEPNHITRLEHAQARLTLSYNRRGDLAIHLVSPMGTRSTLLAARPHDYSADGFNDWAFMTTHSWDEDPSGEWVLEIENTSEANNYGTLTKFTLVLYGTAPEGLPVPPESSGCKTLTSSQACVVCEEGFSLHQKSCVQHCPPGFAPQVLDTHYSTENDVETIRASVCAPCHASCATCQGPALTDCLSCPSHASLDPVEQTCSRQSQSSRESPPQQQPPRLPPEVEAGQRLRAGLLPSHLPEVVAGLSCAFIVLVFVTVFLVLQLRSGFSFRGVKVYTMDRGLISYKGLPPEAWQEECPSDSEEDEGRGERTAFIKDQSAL

COc1cc([C@@H]2c3cc4c(cc3[C@@H](O)C3COC(=O)C32)OCO4)cc(OC)c1O (stereo partly specified)
active: [1] 737 nM | [2] 585 nM | [3] 293 nM
inactive: [4] | [5] | [6] | [7] | [8]

O=C(O)CCCOc1ccc(Cl)cc1Cl
inactive: [1] | [4] | [9] | [10] | [5] | [6] | [7] | [8]

Cc1[nH]nc2ccc(-c3cncc(OC[C@@H](N)Cc4c[nH]c5ccccc45)c3)cc12
inactive: [10] | [8] | [11] | [12]
active: [1] 1650 nM | [2] 2330 nM | [3] 3290 nM | [4] 18500 nM | [5] 2610 nM | [6] 2610 nM | [7] 2960 nM

O=C1C(I)=CC(=C(c2cc(I)c(O)c(I)c2)c2ccccc2C(=O)O)C=C1I
active: [13] 9270 nM | Furin (Homo sapiens) 18700 nM | [8] 12800 nM | [14] 2820 nM
not listed: [2] | [9] | [11] | [12]
inactive: all other assays above

CS(=O)(=O)c1ccc(C(=O)C2C(=O)CCCC2=O)c([N+](=O)[O-])c1
not listed: [8] | [11] | [12] | Furin (Homo sapiens) | [14] | [15]
inactive: all other assays above

C[C@@H]1O[C@@H](O[C@@H]2C=C3CC[C@@H]4[C@@H](CC[C@]5(C)[C@H](c6ccc(=O)oc6)CC[C@@]45O)[C@@]3(C)CC2)[C@H](O)[C@H](O)[C@H]1O
active: [1] 13.1 nM | [2] 23.3 nM | [3] 7.4 nM | [9] 16.5 nM | [13] 16.5 nM | [10] 16.5 nM | [5] 185 nM | [6] 16.5 nM

CC(=Cc1csc(C)n1)[C@@H]1C[C@H]2O[C@]2(C)CCC[C@H](C)[C@@H](O)[C@@H](C)C(=O)C(C)(C)[C@@H](O)CC(=O)O1
active: [1] 5.2 nM | [2] 3.7 nM | [3] 3.3 nM | [9] 26.1 nM | [13] 10.4 nM | [5] 13.1 nM | [6] 13.1 nM
inactive: [8]

C[C@@H]1CC[C@@]2(OC1)O[C@H]1C[C@H]3[C@@H]4CC=C5C[C@@H](O[C@@H]6O[C@H](CO)[C@@H](O[C@@H]7O[C@@H](C)[C@H](O)[C@@H](O)[C@@H]7O)[C@H](O)[C@@H]6O[C@@H]6O[C@@H](C)[C@H](O)[C@@H](O)[C@@H]6O)CC[C@]5(C)[C@@H]4CC[C@]3(C)[C@@H]1[C@H]2C
active: [1] 5220 nM | [2] 4140 nM | [3] 2610 nM | [4] 13100 nM | [5] 5220 nM | [6] 5220 nM | [7] 16600 nM
inactive: [8]

CCCCCC[C@H]1C(=O)O[C@H](C)[C@H](NC(=O)c2cccc(NC=O)c2O)C(=O)O[C@@H](C)[C@@H]1OC(=O)CC(C)C
active: [2] 117 nM | [3] 13.1 nM | [4] 16.5 nM | [7] 9350 nM

CC(C)(C)C(O)C(Oc1ccc(Cl)cc1)n1cncn1 (stereo unspecified)
not listed: [11] | [12] | Furin (Homo sapiens) | [14] | [15]
inactive: all other assays above

CC(C)(O)C=CC(=O)[C@](C)(O)[C@H]1[C@H](O)C[C@]2(C)[C@@H]3CC=C4[C@@H](C=C(O)C(=O)C4(C)C)[C@]3(C)C(=O)C[C@@]12C
inactive: [8]
active: [1] 827 nM | [2] 827 nM | [3] 117 nM | [4] 2610 nM | [9] 208 nM | [13] 208 nM | [10] 465 nM | [5] 147 nM | [6] 1470 nM | [7] 264 nM

CCC(=O)OC1CCC2C3CCC4=CC(=O)CC[C@@]4(C)C3CC[C@]12C (stereo partly specified)
inactive: [1] | [3] | [4] | [9] | [10] | [5] | [6] | [7] | [8]

CC=C(C)C(=O)O[C@H]1C(C)=C2[C@@H]3OC(=O)[C@@](C)(O)[C@@]3(O)[C@@H](OC(=O)CCC)C[C@](C)(OC(C)=O)[C@@H]2[C@@H]1OC(=O)CCCCCCC
inactive: [1] | [2] | [3] | [4] | [9] | [13] | [10] | [7]

C=CCON=C(C[C@H]1O[C@@H]2O[C@]3(C)CC[C@@H]4[C@H](C)CC[C@@H]([C@H]1C)[C@@]24OO3)[C@H]1O[C@@H]2O[C@]3(C)CC[C@H]4[C@H](C)CC[C@@H]([C@@H]1C)[C@@]24OO3
active: [1] 147 nM | [13] 52.2 nM
inactive: [7] | [8]

CC[C@@H]1[C@@H](C)O[C@@](O)([C@@H](C)[C@H](O)[C@H](C)[C@H]2OC(=O)C=CC=C[C@@H](C)[C@@H]([C@@H](C)[C@@H](O)[C@H](C)[C@@]3(O)C[C@H](O[C@H]4C[C@H](O)[C@H](O)[C@H](C)O4)[C@H](CC)[C@@H](C)O3)OC(=O)C=CC=C[C@@H]2C)C[C@H]1O[C@H]1C[C@H](O)[C@H](O)[C@H](C)O1
inactive: [1] | [2] | [4] | [9] | [10] | [5] | [6] | [8]

O=C(O)COc1nc(Cl)c(Cl)cc1Cl
inactive: [1] | [3] | [4] | [9] | [13] | [10] | [6] | [7]
